In PubChem BioAssay:
Calls of active or inactive are those of the source. Unless noted, no rule for the calls is given here.

Assays:
[1] = A549 cell viability effects, profiling panel, calcein-AM fluorescence, 48 h, basal (AID 1162); settings: higher = more signal; also: test concentration not given here
[2] = adipocyte viability effects, profiling panel, cell-based, 3T3-L1 adipocytes, calcein-AM fluorescence, 48 h, basal (AID 1163); settings: 3T3-L1 adipocytes viability, higher = more signal; also: test concentration not given here
[3] = HepG2 cell viability effects, profiling panel, calcein-AM fluorescence, 48 h, basal (AID 1164); settings: higher = more signal; also: test concentration not given here
[4] = MM1S cell viability effects, profiling panel, calcein-AM fluorescence, 48 h, basal (AID 1165); settings: higher = more signal;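 also: viability of MM1S multiple myeloma cells under basal unstimulated conditions; test concentration not given here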
[5] = basal RPMI8226 viability, no added stimulus, profiling panel, cell-based, calcein-AM fluorescence, 48 h, PK04 Diversity Set (AID 1166); settings: RPMI8226 myeloma viability, higher = more signal;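 also: cells grown under basal conditions without added stimulus; test concentration not given here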
[6] = basal HepG2 mitochondrial membrane potential changes, profiling panel, cell-based, JC-1 fluorescence, 24 h, 100 nL compound (AID 1167); settings: higher = more signal; also: test concentration not given here
[7] = basal 3T3-L1 adipocyte mitochondrial potential changes, profiling panel, cell-based, JC-1 fluorescence, 3T3-L1 adipocytes, 24 h, 100 nL compound (AID 1168); settings: JC-1 mitochondrial fluorescence, higher = more signal, called active from +8 up or from −8 down; also: test concentration not given here
[8] = basal RPMI8226 mitochondrial membrane potential changes, profiling panel, cell-based, JC-1 fluorescence, 24 h, 100 nL compound (AID 1169); settings: RPMI8226 myeloma, JC-1 mitochondrial potential fluorescence, higher = more signal; also: test concentration not given here
[9] = basal MM1S mitochondrial membrane potential changes, profiling panel, cell-based, JC-1 fluorescence, 24 h, 100 nL compound (AID 1170); settings: higher = more signal; also: test concentration not given here
[10] = A549 lung cancer cell viability effects, profiling panel, resazurin fluorescence, 24 h, PK04 Diversity Set (AID 1171); settings: higher = more signal, called active from +8 up or from −8 down; also: test concentration not given here
[11] = HepG2 liver cancer cell viability effects, profiling panel, resazurin fluorescence, 24 h, PK04 Diversity Set (AID 1172); settings: higher = more signal; also: test concentration not given here
[12] = basal S. cerevisiae growth modulation, no modifier, primary screen, OD600, strain BY4716, 24 h, basal condition (AID 1173); settings: OD600, 24 h, higher = more signal, called active from +8 up or from −8 down
[13] = MM1S myeloma cell viability, profiling panel, resazurin fluorescence, basal, 24 h, PK04 Diversity Set (AID 1174); settings: higher = more signal, called active from +8 up or from −8 down;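 also: MM1S multiple myeloma cell line; test concentration not given here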
[14] = target: Dihydroorotate dehydrogenase (quinone), mitochondrial (Plasmodium falciparum (isolate 3D7)) (UniProt Q08210); assay: PfDHODH enzyme inhibitors, primary screen, biochemical, C-terminal His tag, absorbance 600 nm (AID 1175); settings: DCIP absorbance 600 nm, higher = more signal, called active from +8 up or from −8 down;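 also: recombinant parasite enzyme with a five histidine tag at its C terminus; test concentration not given here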
[15] = P. aeruginosa biofilm formation inhibitors, primary screen, strain PAO1, LB-PBS medium, absorbance 600 nm (AID 1176); also: test concentration not given here; settings: P. aeruginosa PAO1 growth/biofilm, A600, 12 h; higher = more signal
[16] = S. cerevisiae RM11-1a growth modifiers, primary screen, strain RM11-1a, OD600, basal, 24 h (AID 1177); settings: OD600, 24 h, higher = more signal, called active from +8 up or from −8 down;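 also: cultures grown under basal conditions with no added stressor; test concentration not given here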
[17] = E. coli acrAB mutant growth effects, primary screen, E. coli filamentation inducers, strain DRC39, OD650, 24 h (AID 1178); settings: higher = more signal, called active from +8 up or from −8 down;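 also: growth measured as culture turbidity by optical density at 650 nm; test concentration not given here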
[18] = E. coli acrAB mutant growth effects, primary screen, E. coli filamentation inducers, strain DRC39, OD650, 48 h (AID 1179);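 also: screen aims at cell division blockers that make cells filament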; settings: E. coli DRC39 delta-acrAB growth, higher = more signal, called active from +8 up or from −8 down
[19] = RPMI8226 myeloma cell viability, profiling panel, resazurin fluorescence, basal, 24 h, PK04 Diversity Set (AID 1180); settings: higher = more signal;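 also: RPMI8826 multiple myeloma cell line at 5000 cells per well; test concentration not given here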
[20] = target: E3 ubiquitin-protein ligase XIAP (Homo sapiens) (UniProt P98170); assay: XIAP binders, primary screen, biophysical, small-molecule microarray, fluorescence 635 nm (AID 1181); settings: small-molecule microarray binding, higher = more signal;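 also: score merges 667 nm emission and signal to noise over triplicate slides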
E3 ubiquitin-protein ligase XIAP (Homo sapiens), sequence (P98170 whole entry, looked up): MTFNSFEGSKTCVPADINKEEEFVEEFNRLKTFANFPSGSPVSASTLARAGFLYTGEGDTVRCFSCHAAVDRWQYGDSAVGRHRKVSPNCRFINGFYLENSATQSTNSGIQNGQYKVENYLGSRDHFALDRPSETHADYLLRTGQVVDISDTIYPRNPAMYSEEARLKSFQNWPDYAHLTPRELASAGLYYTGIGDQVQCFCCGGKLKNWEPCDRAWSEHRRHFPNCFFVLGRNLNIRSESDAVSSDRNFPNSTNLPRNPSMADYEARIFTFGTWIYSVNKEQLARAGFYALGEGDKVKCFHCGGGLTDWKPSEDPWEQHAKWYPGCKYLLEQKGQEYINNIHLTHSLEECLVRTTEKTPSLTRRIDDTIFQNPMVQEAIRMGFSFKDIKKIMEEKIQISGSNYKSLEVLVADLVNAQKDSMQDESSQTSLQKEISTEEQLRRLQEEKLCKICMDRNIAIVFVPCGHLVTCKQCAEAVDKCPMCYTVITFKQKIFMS

Dihydroorotate dehydrogenase (quinone), mitochondrial (Plasmodium falciparum (isolate 3D7)), sequence (Q08210 whole entry, looked up): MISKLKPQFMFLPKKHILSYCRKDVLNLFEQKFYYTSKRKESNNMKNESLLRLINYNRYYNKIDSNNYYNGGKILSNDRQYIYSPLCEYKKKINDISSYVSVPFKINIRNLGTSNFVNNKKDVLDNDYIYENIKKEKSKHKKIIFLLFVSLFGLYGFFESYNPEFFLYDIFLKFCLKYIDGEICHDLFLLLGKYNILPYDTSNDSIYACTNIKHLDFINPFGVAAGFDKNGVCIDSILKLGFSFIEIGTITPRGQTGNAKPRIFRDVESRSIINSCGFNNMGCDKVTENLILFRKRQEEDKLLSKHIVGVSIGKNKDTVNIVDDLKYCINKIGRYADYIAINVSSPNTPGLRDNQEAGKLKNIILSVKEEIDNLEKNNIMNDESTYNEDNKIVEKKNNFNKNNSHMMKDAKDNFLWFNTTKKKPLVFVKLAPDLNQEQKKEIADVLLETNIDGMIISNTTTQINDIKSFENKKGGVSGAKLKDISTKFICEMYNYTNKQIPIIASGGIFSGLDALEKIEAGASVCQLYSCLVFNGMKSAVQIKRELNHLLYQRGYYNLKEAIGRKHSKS

Compound | z-score [1] | z-score [2] | z-score [3] | z-score [4] | z-score [5] | z-score [6] | z-score [7] | z-score [8] | z-score [9] | z-score [10] | z-score [11] | z-score [12] | z-score [13] | composite z-score [14] | z-score [15] | z-score [16] | z-score [17] | z-score [18] | z-score [19] | composite z-score [20]
CN(C)CCCNC(=O)[C@@H]1c2ccccc2C(=O)N(Cc2ccccc2Cl)[C@H]1c1ccc(CO)cc1 | 0.904 | 0.841 | 0.112 | -0.147 | -0.872 | 1.5 | 0.517 (inactive) | 0.114 | 0.599 | 0.508 (inactive) | 0.248 | -0.433 (inactive) | 0.608 (inactive) | 0.411 (inactive) | 0.0561 (inactive) | -0.39 (inactive) | 0.206 (inactive) | -0.2 (inactive) | 0.179 | -0.02
COc1ccc([Si](C)(C)[C@@H]2[C@@H](CC(=O)N(CCO)Cc3ccccc3)O[C@]3(C(=O)N(Cc4cccc(N5C(=O)c6cccc7cccc5c67)c4)c4ccccc43)[C@H]2C)cc1 | -1.32 | 1.43 | -1.12 | -1.48 | -3.72 | 0.641 | 2.03 (inactive) | -1.02 | -1.4 | -0.999 (inactive) | -0.47 | -0.304 (inactive) | -1.6 (inactive) | -1.29 (inactive) | 1.25 (inactive) | 0.323 (inactive) | 1.75 (inactive) | 1.51 (inactive) | -1.27 | -0.124
Cc1ccc(S[C@]2(C(=O)NCC(F)(F)F)CC(=O)N(Cc3ccccc3)[C@@H]2c2ccc(CO)cc2I)cc1 | 0.208 | -0.649 | -0.425 | -1.84 | -2.08 | -1.75 | -0.68 (inactive) | -0.797 | -1.59 | 0.589 (inactive) | 0.448 | -3.93 (inactive) | -3.15 (inactive) | 0.343 (inactive) | 0.848 (inactive) | -1.55 (inactive) | 0.531 (inactive) | 0.562 (inactive) | -2.27 | 0.0338
COC(=O)[C@@]1(Cc2ccccc2)[C@H]2c3cc(C(=O)N(C)C)n(CCN4CNCC4=O)c3C[C@H]2CN1C(=O)c1ccccc1 | 0.134 | -0.391 | 0.0701 | 0.0517 | -0.002 | 0.196 | -0.179 (inactive) | -0.874 | 1.46 | 0.293 (inactive) | 0.0001 | 1.13 (inactive) | -0.473 (inactive) | 0.0849 (inactive) | -0.0703 (inactive) | 0.0591 (inactive) | -0.459 (inactive) | -0.217 (inactive) | 0.432 | 0.404
CCCCCCc1nc(C2CC2)cc2c1[Si](C(C)C)(C(C)C)OC2 | -0.315 | 0.865 | -0.131 | -2.26 | -1.92 | -1.01 | -0.0319 (inactive) | -0.651 | -0.00829 | -0.366 (inactive) | -0.621 | 0.436 (inactive) | 0.0766 (inactive) | -2.54 (inactive) | -0.227 (inactive) | -0.431 (inactive) | -0.423 (inactive) | -0.606 (inactive) | -0.584 | -0.206
COCCCNC(=O)[C@@]1(Cc2ccccc2N=[N+]=[N-])COC(c2ccc(OCCCO)cc2)=N1 | 0.552 | -0.707 | 0.815 | -0.919 | -0.0778 | 0.796 | 0.156 (inactive) | -0.408 | -1.21 | 0.992 (inactive) | 0.677 | -1.68 (inactive) | -0.583 (inactive) | 0.962 (inactive) | -0.76 (inactive) | 0.483 (inactive) | 0.349 (inactive) | 0.746 (inactive) | 0.895 | 0.0049
O=C1O[C@@H](c2ccccc2)[C@@H](c2ccccc2)N2[C@@H](c3ccc(O)cc3)[C@]3(C(=O)Nc4ccc(C#CC5=CCCCC5)cc43)[C@@H](C(=O)NC[C@H](O)c3ccccc3)[C@H]12 | 0.0793 | 0.294 | -1.86 | -3.33 | -4.54 | -2.26 | 1.33 (inactive) | -1.06 | -1.1 | -1.49 (inactive) | -0.705 | -0.593 (inactive) | -3.09 (inactive) | -0.609 (inactive) | 1.6 (inactive) | 2.43 (inactive) | 0.0087 (inactive) | 0.939 (inactive) | -6.69 | -0.0397
COc1ccc([Si](C)(C)[C@@H]2[C@@H](CC(=O)N(CCO)Cc3ccccc3)O[C@]3(C(=O)N(c4ccccc4)c4ccccc43)[C@H]2C)cc1 | -2.69 | 1.11 | -4.56 | -2.67 | -4.36 | -0.899 | 0.928 (inactive) | -1.08 | -2.3 | -1.94 (inactive) | -2.66 | -1.74 (inactive) | -5.11 (inactive) | 0.818 (inactive) | 1.26 (inactive) | 0.525 (inactive) | 1.21 (inactive) | 1.1 (inactive) | -5.53 | -0.112
CC(c1ccccc1)C(O)C1C=CC2C(=O)N(c3ccccc3)C(=O)C2N1Nc1ccc([N+](=O)[O-])cc1 (stereo not given) | -0.898 | -0.755 | 0.204 | 0.48 | -0.129 | -0.411 | -1 (inactive) | -1.03 | -1.44 | 1.07 (inactive) | 0.796 | 0.326 (inactive) | 0.831 (inactive) | 0.101 (inactive) | 0.449 (inactive) | 0.399 (inactive) | -0.821 (inactive) | 0.434 (inactive) | 0.538 | -0.334
